# Source: PubChem BioAssay (Tox21)
# Values joined by “and” are separate entries in the source; they are usually repeats but may differ in a detail not shown here. Equal entries are not always repeated. Records with an inconclusive call do not appear. A call without a number means that no potency is given here. More than one record can exist for a structure, and the calls need not agree. Active and inactive are the calls of the source. Unless noted, calls follow the shape of the dose curve; as a rule, active = well fitted curve in the direction sought with a large enough effect in the repeat runs; inconclusive = weak or mixed curves; inactive = no such curve, though single readings can be large; an effect the other way counts as inactive or inconclusive.
# Experiments:
# [1] = qHTS assay to identify small molecule agonists of the estrogen receptor alpha (ER-alpha) signaling pathway in the presence of an antagonist - cell viability counter screen (AID 1259386);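 also: series mostly up to about 92 µM; cells exposed to compounds for 22 h at 37 °C before the viability read; nearly all actives have a fitted effect of over 30% in size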
# Summary of the method: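 Using estrogen-depleted VM7Luc4E2 cells, the 15-concentration compound series was applied together with 10.0nM ICI-182,780 and incubated 22hr at 37C/5% CO2. Cell viability was then scored by CellTiter-Fluor.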
# [2] = target: Progesterone receptor (Homo sapiens) (UniProt P06401); assay: qHTS assay to identify small molecule agonists of the progesterone receptor (PR) signaling pathway (AID 1346784; calls by dose curve; also: nearly all actives have a fitted effect of over 30% in size)
# Progesterone receptor (Homo sapiens), sequence (P06401 whole entry, looked up): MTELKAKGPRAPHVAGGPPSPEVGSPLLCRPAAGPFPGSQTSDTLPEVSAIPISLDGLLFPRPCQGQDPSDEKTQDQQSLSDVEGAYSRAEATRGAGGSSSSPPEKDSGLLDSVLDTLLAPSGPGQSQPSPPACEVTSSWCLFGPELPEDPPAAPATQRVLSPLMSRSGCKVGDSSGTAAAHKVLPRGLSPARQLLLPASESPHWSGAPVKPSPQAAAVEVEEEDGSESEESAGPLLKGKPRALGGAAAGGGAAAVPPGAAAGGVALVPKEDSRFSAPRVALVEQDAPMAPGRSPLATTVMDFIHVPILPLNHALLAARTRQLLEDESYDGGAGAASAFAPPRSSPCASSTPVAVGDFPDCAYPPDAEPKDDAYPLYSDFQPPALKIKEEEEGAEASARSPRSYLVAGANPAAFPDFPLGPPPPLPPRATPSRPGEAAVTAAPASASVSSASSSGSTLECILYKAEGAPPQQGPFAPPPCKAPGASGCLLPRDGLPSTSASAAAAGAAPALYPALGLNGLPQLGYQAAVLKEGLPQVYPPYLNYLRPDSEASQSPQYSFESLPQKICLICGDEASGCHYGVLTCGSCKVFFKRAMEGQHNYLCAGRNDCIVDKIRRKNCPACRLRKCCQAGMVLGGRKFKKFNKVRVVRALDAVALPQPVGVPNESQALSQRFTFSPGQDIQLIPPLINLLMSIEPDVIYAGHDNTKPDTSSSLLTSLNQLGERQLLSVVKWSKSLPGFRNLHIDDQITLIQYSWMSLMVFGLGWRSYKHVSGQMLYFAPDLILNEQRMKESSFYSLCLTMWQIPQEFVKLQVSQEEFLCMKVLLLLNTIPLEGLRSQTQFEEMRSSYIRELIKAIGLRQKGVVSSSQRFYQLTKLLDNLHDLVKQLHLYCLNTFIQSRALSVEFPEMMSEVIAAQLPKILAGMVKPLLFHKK
# Summary of the method: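 PR-UAS-bla HEK 293T cells (beta-lactamase reporter under UAS) in 2% charcoal-stripped FBS, dosed with 23 nL compound after 6 hr, incubated 16hr at 37C. LiveBLAzer B/G FRET substrate added, fluorescence read after 2 hours.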
# [3] = target: Progesterone receptor (Homo sapiens) (UniProt P06401); assay: qHTS assay to identify small molecule antagonists of the progesterone receptor (PR) signaling pathway (AID 1346795; active = well fitted inhibition curve with a large enough effect in the signal ratio in the repeat runs, not every such curve was filed as active; the % refers to the signal ratio; also: potency is read from the fitted curve at half-maximal effect)
# Summary of the method: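 PR-UAS-bla HEK293T cells with beta-lactamase reporter under UAS control, in 2% charcoal-stripped FBS, treated with compounds plus 1 nM promegestone (R5020, final) for 16 hr at 37C. Read-out: FRET beta-lactamase substrate fluorescence after 2 hr at room temperature.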
# [4] = qHTS assay to identify small molecule agonists of the progesterone receptor (PR) signaling pathway - cell viability counter screen (AID 1346799; calls by dose curve; also: nearly all actives have a fitted effect of over 45% in size)
# Summary of the method: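 Counter screen in the PR-UAS-bla HEK293T wells (2% charcoal-stripped FBS, 16 h compound exposure at 37 C) after the bla read. CellTiter-Glo added, 30 min at room temperature, luminescence read as cell viability.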
# [5] = qHTS assay to identify small molecule antagonists of the TGF-beta/Smad signaling pathway - cell viability counter screen (AID 1346824); also: nearly all actives have a fitted effect of over 50% in size
# Summary of the method: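 Cytotoxicity counter-screen run in the same wells as the beta-lactamase Smad reporter read: CellTiter-Glo luminescence after 30 min at room temperature. HEK 293T SBE-bla cells had 5 hr compound exposure at 37 C with TGF-beta1 (0.25 ng/mL stock).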
# [6] = qHTS assay to identify small molecule agonists of the TGF-beta/Smad signaling pathway - cell viability counter screen (AID 1346829); also: top concentration of the series differs between compounds; nearly all actives have a fitted effect of over 45% in size
# Summary of the method: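 Compound-treated SBE-bla HEK 293T cells (5 hr, 37 C) were assessed for viability with CellTiter-Glo in parallel with the reporter read.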
# [7] = qHTS assay to identify small molecule agonists of the TGF-beta/Smad signaling pathway (AID 1346859; active = well fitted activation curve with a large enough effect in the signal ratio in the repeat runs, not every such curve was filed as active; the % refers to the signal ratio; also: potency is read from the fitted curve at half-maximal effect; as to activation: series mostly up to about 77 µM)
# Summary of the method: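 SBE-bla HEK293T cells plated overnight, then compound exposure for 5 h at 37 C. Beta-lactamase reporter read with LiveBLAzer B/G FRET substrate after 2 h at room temperature, fluorescence at 405 nm excitation, 460/530 nm emission.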
# [8] = target: Thyrotropin-releasing hormone receptor (Homo sapiens) (UniProt P34981); assay: qHTS assay to identify small molecule agonists of the thyrotropin-releasing hormone receptor (TRHR) signaling pathway (AID 1346891; calls by dose curve; also: series mostly up to about 58 µM)
# Thyrotropin-releasing hormone receptor (Homo sapiens), sequence (P34981 whole entry, looked up): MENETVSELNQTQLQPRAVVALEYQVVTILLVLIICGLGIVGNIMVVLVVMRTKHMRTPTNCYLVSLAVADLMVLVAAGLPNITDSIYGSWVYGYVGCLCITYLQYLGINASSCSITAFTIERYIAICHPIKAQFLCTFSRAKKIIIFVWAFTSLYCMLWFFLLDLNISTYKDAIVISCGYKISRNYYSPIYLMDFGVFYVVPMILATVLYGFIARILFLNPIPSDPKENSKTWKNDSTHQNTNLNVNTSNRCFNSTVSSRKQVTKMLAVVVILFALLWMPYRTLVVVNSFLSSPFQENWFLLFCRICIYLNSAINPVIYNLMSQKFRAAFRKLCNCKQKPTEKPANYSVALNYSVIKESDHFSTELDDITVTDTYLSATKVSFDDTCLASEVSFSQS
# Summary of the method: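 HEK293 cells expressing TRHR plated 18 h at 37 C/5% CO2, calcium dye-loaded 2 h at 37 C, then compound added (agonist mode); kinetic calcium fluorescence read 3 min at 1 s intervals; 15 concentrations in triplicate.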
# [9] = Human pregnane X receptor (PXR) small molecule agonists, qHTS cell viability counter screen (AID 1346977); also: nearly all actives have a fitted effect of over 50% in size
# Summary of the method: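 PXR-Luc HepG2 cells (2,000/well, 5% charcoal-stripped FBS) preincubated 5 hr, then exposed to compounds 24 hr at 37 C. Viability read in the same wells by CellTiter-Fluor fluorescence, reagent added at 23 hr, 1 hr incubation.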
# [10] = Caspase-3/7 induction in HepG2 cells by small molecules, qHTS assay (AID 1346978); also: nearly all actives have a fitted effect of over 15% in size
# Summary of the method: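 Caspase-3/7 induction was measured by Caspase-Glo 3/7 luminescence (30 min, room temperature) after a 17 hr compound exposure of wild-type HepG2 cells seeded at 2,000 per well and pre-incubated 5 hr.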
# [11] = Caspase-3/7 induction in CHO-K1 cells by small molecules, qHTS cell viability counter screen (AID 1346979); also: nearly all actives have a fitted effect of over 35% in size; also: potency is read from the fitted curve at half-maximal effect
# Summary of the method: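 Wild-type CHO-K1 cells (1,500/well) treated with compound after 5 h plating; after 16 h at 37C, viability read as CellTiter-Fluor fluorescence following 1 h reagent incubation, in the same wells as the caspase read.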
# [12] = Caspase-3/7 induction in CHO-K1 cells by small molecules, qHTS assay (AID 1346980); also: nearly all actives have a fitted effect of over 15% in size
# Summary of the method: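 Luminescent Caspase-Glo 3/7 read (30min, room temperature) quantified apoptosis induction. Cells were wild-type CHO-K1, treated with compound for 17hr at 37 C and 5% CO2.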
# [13] = Caspase-3/7 induction in HepG2 cells by small molecules, qHTS cell viability counter screen (AID 1346981); also: series mostly up to about 92 µM; nearly all actives have a fitted effect of over 30% in size
# Summary of the method: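 After a 5-hr attachment period at 37 C and 5% CO2, wild-type HepG2 cells received compounds in DMSO. Sixteen hours later CellTiter-Fluor was dispensed and the fluorescent signal quantified after a further hour.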
# [14] = target: Nuclear receptor subfamily 1 group I member 2 (Homo sapiens) (UniProt O75469); assay: Human pregnane X receptor (PXR) small molecule agonists, qHTS assay (AID 1346982); also: nearly all actives have a fitted effect of over 35% in size; also: potency is read from the fitted curve at half-maximal effect
# Nuclear receptor subfamily 1 group I member 2 (Homo sapiens), sequence (O75469 whole entry, looked up): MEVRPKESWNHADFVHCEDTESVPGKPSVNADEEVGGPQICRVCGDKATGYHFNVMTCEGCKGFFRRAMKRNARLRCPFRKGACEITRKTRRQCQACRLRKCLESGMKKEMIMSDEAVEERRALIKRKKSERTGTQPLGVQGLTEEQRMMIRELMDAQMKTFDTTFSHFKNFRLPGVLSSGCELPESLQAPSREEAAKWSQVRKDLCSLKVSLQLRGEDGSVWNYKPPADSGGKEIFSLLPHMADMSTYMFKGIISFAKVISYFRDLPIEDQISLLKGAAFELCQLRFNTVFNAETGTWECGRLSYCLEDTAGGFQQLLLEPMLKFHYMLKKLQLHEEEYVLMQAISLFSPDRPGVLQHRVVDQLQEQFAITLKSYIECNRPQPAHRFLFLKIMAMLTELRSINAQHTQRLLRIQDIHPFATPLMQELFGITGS
# Summary of the method: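 Tox21 qHTS; PXR-Luc HepG2; compounds pinned from DMSO; 24 hr, 37 C; ONE-Glo luciferase detection, 30 min room temperature.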
# [15] = target: Cytochrome P450 2D6 (Homo sapiens) (UniProt P10635); assay: Cytochrome P450 Family 2 Subfamily D Member 6 (CYP2D6) small molecule antagonists: luciferase reporter qHTS assay (AID 1671196); also: nearly all actives have a fitted effect of over 50% in size; also: potency is read from the fitted curve at half-maximal effect
# Cytochrome P450 2D6 (Homo sapiens), sequence (P10635 whole entry, looked up): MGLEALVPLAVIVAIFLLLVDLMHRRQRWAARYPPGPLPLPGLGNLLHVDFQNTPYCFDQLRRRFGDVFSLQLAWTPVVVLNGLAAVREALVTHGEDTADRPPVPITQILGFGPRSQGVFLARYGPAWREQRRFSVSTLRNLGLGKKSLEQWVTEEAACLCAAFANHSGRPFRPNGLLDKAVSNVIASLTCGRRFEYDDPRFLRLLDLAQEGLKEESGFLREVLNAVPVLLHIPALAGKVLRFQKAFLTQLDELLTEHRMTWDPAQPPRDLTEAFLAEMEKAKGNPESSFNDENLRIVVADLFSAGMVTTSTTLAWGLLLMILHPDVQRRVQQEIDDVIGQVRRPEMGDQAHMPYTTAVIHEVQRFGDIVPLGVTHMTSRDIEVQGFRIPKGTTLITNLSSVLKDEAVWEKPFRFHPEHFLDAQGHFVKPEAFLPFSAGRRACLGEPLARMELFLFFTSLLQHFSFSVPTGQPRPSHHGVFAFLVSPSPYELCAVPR
# Summary of the method: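 Room-temperature luminescent CYP2D6 activity assay: compound preincubated 10 min with enzyme–substrate mix, NADPH-initiated reaction 1 h, detection reagent 20 min before reading.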
# [16] = target: Thyrotropin-releasing hormone receptor (Homo sapiens) (UniProt P34981); assay: qHTS assay to identify small molecule antagonists of the thyrotropin-releasing hormone receptor (TRHR) signaling pathway (AID 1346877; active = well fitted inhibition curve with a large enough effect in the repeat runs, not every such curve was filed as active; also: series mostly up to about 51 µM)
# Summary of the method: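 Calcium signal in dye-loaded TRHR/HEK293 cells; compounds added 5 min before TRH (1 nM final); fluorescence monitored 3 min at 1 s steps.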
# [17] = qHTS assay to identify small molecule antagonists of the progesterone receptor (PR) signaling pathway - cell viability counter screen (AID 1346798); also: series mostly up to about 92 µM; nearly all actives have a fitted effect of over 50% in size
# Summary of the method: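 PR-UAS-bla HEK293T cells, 3,000/well in 2% charcoal-stripped FBS medium, dosed with compounds plus R5020 agonist and incubated 16 h at 37C. Viability then measured in the same wells by CellTiter-Glo luminescence after 30 min at RT.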
# [18] = target: Nuclear receptor subfamily 1 group I member 2 (Rattus norvegicus) (UniProt Q9R1A7); assay: Rat pregnane X receptor (rPXR) activation by small molecules, qHTS assay (AID 1346983); conditions: rPXR luciferase reporter cells, One-Glo luminescence, 24 h; stronger effect = higher value; also: nearly all actives have a fitted effect of over 20% in size
# Nuclear receptor subfamily 1 group I member 2 (Rattus norvegicus), sequence (Q9R1A7 whole entry, looked up): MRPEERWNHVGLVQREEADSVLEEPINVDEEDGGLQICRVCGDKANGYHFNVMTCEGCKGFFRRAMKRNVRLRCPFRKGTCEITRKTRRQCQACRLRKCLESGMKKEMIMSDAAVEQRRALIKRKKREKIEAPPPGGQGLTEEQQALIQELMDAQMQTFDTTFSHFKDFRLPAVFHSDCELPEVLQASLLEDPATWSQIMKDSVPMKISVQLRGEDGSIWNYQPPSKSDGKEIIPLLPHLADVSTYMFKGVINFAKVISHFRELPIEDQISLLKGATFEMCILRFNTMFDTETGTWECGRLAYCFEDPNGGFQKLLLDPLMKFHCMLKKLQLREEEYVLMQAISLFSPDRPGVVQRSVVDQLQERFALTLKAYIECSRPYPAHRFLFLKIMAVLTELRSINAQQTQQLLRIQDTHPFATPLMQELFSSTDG
# Summary of the method: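 Luminescent readout (One-Glo luciferase, 30 min room temperature) followed 24 hr compound treatment at 37 C of rPXR cells plated 2,000 per well and preincubated 5hr; qHTS format with compounds delivered in DMSO.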
# [19] = target: Nuclear receptor subfamily 1 group I member 2 (Homo sapiens) (UniProt O75469); assay: CYP3A4 induction through human pregnane X receptor (PXR) by small molecules, qHTS assay (AID 1346984); also: nearly all actives have a fitted effect of over 40% in size
# Summary of the method: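 Cells (DPX-2; HepG2 with PXR element plus CYP3A4-promoter luciferase) settled 5hr, then were treated 24hr at 37C. A 3hr, 3uM-final Luciferin-IPA step preceded luminescence measurement with One-Glo.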
# [20] = target: Nuclear receptor subfamily 1 group I member 2 (Homo sapiens) (UniProt O75469); assay: Human pregnane X receptor (PXR) activation by small molecules, qHTS assay (AID 1346985); also: nearly all actives have a fitted effect of over 40% in size
# Summary of the method: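 DPX-2 cells (HepG2 co-transfected with a PXR response element and a CYP3A4-promoter luciferase construct) were seeded at 2,000 per well, rested 5 hr at 37C, then exposed to DMSO-dissolved compounds for 24 hr. Activation was read as luciferase luminescence.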
Structure (SMILES),Potency [1],Potency [2],Potency [3],Potency [4],Potency [5],Potency [6],Potency [7],outcome [8],Potency [9],Potency [10],Potency [11],Potency [12],Potency [13],Potency [14],Potency [15],Potency [16],Potency [17],max activation [18],Potency [19],outcome [20]
Oc1ccc(Cc2ccccc2O)cc1,inactive,inactive,43.8 µM (active) and 48.6 µM (active),inactive,inactive,inactive,inactive,inactive,inactive,inactive,inactive,inactive,inactive,61.9 µM (active),inactive,–,–,–,–,–
Nc1nc(N)c2nc(-c3ccccc3)c(N)nc2n1,inactive,–,–,inactive,inactive,inactive,22.1 µM (active) and 19 µM (active),inactive,inactive,inactive,–,inactive,inactive,49.1 µM (active) and 61.1 µM (active) and 26.6 µM (active),64 µM (active) and inactive,inactive,–,–,–,–
O=[N+]([O-])c1cc(C(F)(F)F)ccc1Cl,inactive,inactive,inactive,–,inactive,inactive,–,–,inactive,inactive,inactive,–,inactive,inactive,–,inactive,inactive,–,–,–
CC1(C)[C@@H](O[C@H]2O[C@H](C(=O)O)[C@@H](O)[C@H](O)[C@H]2O[C@@H]2O[C@H](C(=O)O)[C@@H](O)[C@H](O)[C@H]2O)CC[C@]2(C)[C@H]3C(=O)C=C4[C@@H]5C[C@@](C)(C(=O)O)CC[C@]5(C)CC[C@@]4(C)[C@]3(C)CC[C@@H]12,inactive,inactive,inactive,inactive,inactive,inactive,inactive,–,inactive,inactive,inactive,–,inactive,inactive,inactive,–,–,-0.648% (inactive),inactive,inactive
CCCCC(CC)COC(=O)c1ccc(C(=O)OCC(CC)CCCC)cc1 (stereo not drawn),inactive,inactive,inactive,inactive,inactive,inactive,inactive,–,inactive,inactive,inactive,inactive,inactive,inactive,–,inactive,–,–,–,–
COCN(COC)c1nc(N(COC)COC)nc(N(COC)COC)n1,inactive,inactive,inactive,inactive,inactive,inactive,inactive,inactive,inactive,inactive,inactive,–,–,54.5 µM (active),–,inactive,–,–,–,–
COc1c(Cl)ccc(Cl)c1C(=O)O,inactive,inactive,inactive,inactive,inactive,inactive,–,–,inactive,inactive,inactive,inactive,inactive,inactive,inactive,–,–,–,–,–
OCCOCCOCCOCCOCCO,inactive,inactive,inactive,–,inactive,inactive,–,inactive,inactive,inactive,15.7 µM (active) and inactive,–,inactive,–,–,–,inactive,–,–,–
CC(=O)OC/C=C(\C)CCC=C(C)C,inactive,inactive,inactive,–,inactive,inactive,inactive,–,inactive,inactive,inactive,–,inactive,inactive,inactive,–,inactive,–,–,–
Nc1cccc(C(F)(F)F)c1,inactive,inactive,inactive,–,inactive,inactive,inactive,–,inactive,inactive,inactive,–,inactive,inactive,inactive,–,inactive,–,–,–
